Only some compounds are listed: those with a hit (about 2.4% of all), similar ones and a draw of the others.
D2 ag-1: human D2 receptor agonism in beta-arrestin assay; P14416; DiscoveRx PathHunter D2 beta-arrestin, luminescence, 90 min; 100% = 57 uM dopamine signal; activation, % (test concentration not listed); hit rate 0.084% among 360,000; AID 624465; in the data active means activation above about 40%
Target sequence (P14416 whole entry, looked up): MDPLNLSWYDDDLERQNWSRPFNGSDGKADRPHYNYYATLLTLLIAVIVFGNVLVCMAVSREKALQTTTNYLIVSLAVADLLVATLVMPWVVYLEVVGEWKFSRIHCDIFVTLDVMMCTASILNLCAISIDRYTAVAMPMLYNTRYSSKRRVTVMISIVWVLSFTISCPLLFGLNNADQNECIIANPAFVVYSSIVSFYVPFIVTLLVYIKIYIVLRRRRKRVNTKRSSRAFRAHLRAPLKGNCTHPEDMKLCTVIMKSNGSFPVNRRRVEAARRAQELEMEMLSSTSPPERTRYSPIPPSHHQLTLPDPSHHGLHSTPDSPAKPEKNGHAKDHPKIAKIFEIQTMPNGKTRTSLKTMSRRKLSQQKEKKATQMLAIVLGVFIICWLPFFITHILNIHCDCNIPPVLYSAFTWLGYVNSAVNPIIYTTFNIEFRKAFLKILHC
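Agonist mode: compounds alone added to overnight-plated D2 PathHunter cells for 90 min at 37 C, with 57 uM final dopamine (EC100) defining full response. Beta-arrestin recruitment detected by chemiluminescent reagent, read after 1 h at ambient temperature.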
D2 antag: antagonizes the human D2 dopamine receptor | P14416 | HEK293 TREx D2 cells, calcium flux, dopamine EC80 | inhibition, % at 10 µM | hit rate 2% among 340,000; in the data active means inhibition above about 30%; inactive means below that, where a call was filed; further: 0% is about no effect
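Overnight-induced (tetracycline, 30 C) HEK293 T-REx cells carrying force-coupled D2 receive a no-wash calcium dye, then compound, then EC80 dopamine at 180 s; signals are read kinetically throughout.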
D2 PAM-1: human D2 receptor positive allosteric modulation; potentiation, % (test concentration not listed); DiscoveRx D2 beta-arrestin cells, luminescence, 90 min; 100% = 57 uM dopamine signal; P14416; hit rate 0.23% among 360,000; in the data active means potentiation above about 50%
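PathHunter D2 cells, attached overnight at 37 deg C, received compound in DMSO plus dopamine at EC20 (50 nM final) for 90 min at 37 deg C. Beta-arrestin recruitment was read as luminescence after 1 h with detection reagent at ambient temperature.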
D2 ag-2: activates the human D2 dopamine receptor; P14416; HEK293 T-REx D2 cells, calcium flux agonist mode; activation, % at 2 µM; hit rate 0.53% among 340,000; AID 485358;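 active means activation over 3 SD above normal in the single-dose calcium agonist read, cut at about 30% in these data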; further: 0% is about no effect
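Tetracycline-induced HEK293 T-REx cells with force-coupled D2 receptor, plated overnight at 30 C, loaded with no-wash calcium dye. After a 10 s baseline, compound was pin-added and calcium flux read kinetically for 180 s; calcium rises flagged agonists.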
D2 PAM-2: D2 dopamine receptor (human) potentiation. HEK293 T-REx D2, calcium flux, EC20 dopamine potentiation. potentiation, % at 10 µM. hit rate 0.34% among 340,000. AID 485347;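 active means potentiation over 3 SD above the plate norm, cut at about 30% in these data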; further: 0% is about no effect
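Using a no-wash calcium dye in inducible, force-coupled HEK293 Trex cells expressing D2, we tracked fluorescence each second for 180 s after compound, then for 180 s after EC20 dopamine to detect augmented signalling.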
Active calls of the source: *; nt = not tested or not shown; ! = repeats disagree.

SMILES | D2 ag-1 | D2 antag | D2 PAM-1 | D2 ag-2 | D2 PAM-2
COc1cccc(OC)c1C(=O)OCC(=O)N1CC(C)CC(C)C1 (configuration not stated) | -1 | 32* | -14 | 0 | 1
O=c1oc2cc(O)ccc2cc1-c1nc2c(s1)CCc1ccccc1-2 | 1 | 80* | 15 | 141* | -24
Cc1ccc(Cl)cc1NC(=O)COC(=O)c1ccccc1O | -5 | 4 | -4 | -1 | -4
COc1ccccc1NC(=O)c1cnc(SCC(=O)N2CCOCC2)n(C)c1=O | nt | nt | nt | nt | -3
COc1ccccc1CNC(=O)c1cc(S(=O)(=O)N2CCCC2)cn1C | 0 | 37* | 2 | 0 | -1
Cc1nc2sc(C(c3ccco3)N3CCN(C(c4ccccc4)c4ccccc4)CC3)c(O)n2n1 (configuration not stated) | -4 | -5 | -6 | 1 | 33*
COc1cc(C(=O)OC(C)C(=O)N2CCCC2)cc2c1OCCO2 (configuration not stated) | -3 | 67* | -4 | 0 | 2
O=C(NCC(c1cccnc1)N1CCc2ccccc2C1)C(=O)Nc1cccc(Cl)c1 (configuration not stated) | nt | nt | nt | -1 | 8
O=C(c1ccc(Cn2c(=S)[nH]c3ccccc3c2=O)cc1)N1CCN(c2ccccn2)CC1 | 3 | 33* | 0 | 0 | -6
CCN(Cc1ccccc1)C(=O)c1cnn(-c2ccc(F)cc2)c1-n1cccc1 | nt | nt | nt | -1 | 3
Cc1ccc(C(=O)Nc2ccccc2)cc1S(=O)(=O)N1CCN(C)CC1 | 2 | 35* | -2 | 1 | -3
Cc1cccc(NC(=S)NC2CCN(Cc3ccccc3)CC2)c1C | -1 | 94* | -26 | 1 | -25
CC(C)(C)c1ccc2c(c1)OC(C(=O)N/N=C\c1ccccn1)CO2 (configuration not stated) | 1 | 13 | 0 | 1 | 21
COc1ccccc1NC(=O)CSc1oc(-c2ccccc2)nc1S(=O)(=O)c1ccccc1 | nt | nt | nt | 0 | 22
Cc1c(Cl)ccc2sc(N3CCN(C(=O)C4CC4)CC3)nc12 | nt | nt | nt | 0 | -6
Cc1ccc(S(=O)(=O)N(C)C)cc1NC(=S)NC12CC3CC(CC(C3)C1)C2 | -3 | 78* | -8 | 0 | -24
COc1cc(C(=O)N(Cc2cccnc2)Cc2cc3cc4c(cc3[nH]c2=O)OCCO4)cc(OC)c1OC | -3 | 37* | 5 | 0 | 7
Cc1cc(C(=O)N2CCC(C)CC2)on1 | 1 | 0 | -4 | 1 | 10
Cc1ccc(S(=O)(=O)CCC(=O)OCC(=O)NNC(=O)c2ccc([N+](=O)[O-])cc2)cc1 | -3 | 12 | -6 | 1 | 2
O=C1c2cccc(Cl)c2C(=O)N1c1ccccn1 | -3 | nt | -2 | nt | nt
CCOc1ccc(CCNC(=O)c2cc3sc(CC)cc3n2C)cc1OCC | nt | nt | nt | 1 | 21
O=C(NNC(=S)Nc1ccccc1)c1ccncc1 | -7 | -21 | -10 | 0 | 31*
COc1cc(C(=O)O/N=C(\N)c2ccncc2)cc(OC)c1OC | 14 | 13 | 84* | -1 | -9
CS(=O)(=O)N(CC(=O)Nc1cccc([N+](=O)[O-])c1)c1ccccc1 | -6 | -25 | -7 | -1 | 1
Cn1c(COc2ccccc2)nnc1SCc1cc(=O)[nH]c2ccccc12 | 1 | 39* | 1 | 1 | 2
COc1ccc2ccccc2c1-c1sc(Nc2ccccc2)n[n+]1-c1ccc(F)cc1 | -6 | 32* | -31 | 1 | -8
CCCS(=O)(=O)Nc1cc2c(cc1NCc1ccccc1)n(C)c(=O)n2C | nt | nt | nt | 0 | 1
COc1ccc(C(=O)OCC(=O)c2ccc(C3CCCCC3)cc2)cc1 | 1 | 9 | 1 | 1 | 1
Cc1ccc(Nc2c([N+](=O)[O-])c(=O)oc3ccccc23)cc1 | -7 | 31* | -18 | 1 | -9
COc1cc(Cl)c(CN2CCCC(CO)(Cc3ccccc3F)C2)cc1OC (configuration not stated) | 3 | 1 | -13 | 1 | 1
